PubChem BioAssay (Tox21)
Results filed as inconclusive are left out. The source made the active and inactive calls. Unless noted, calls follow the shape of the dose curve; as a rule, active = well fitted curve in the direction sought with a large enough effect in the repeat runs; inconclusive = weak or mixed curves; inactive = no such curve, though single readings can be large; an effect the other way counts as inactive or inconclusive.

Assays:
[1] = qHTS assay to identify small molecule antagonists of the thyroid receptor (TR) signaling pathway - cell viability counter screen (AID 743064); also: nearly all actives have a fitted effect of over 50% in size
Method in brief: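 GH3.TRE-Luc cells, 4 h pre-plating; cpd + T3 1 nM final; 37 °C 23.5 h; CellTiter-Fluor 30 min; fluorescence read.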

[2] = qHTS assay to identify small molecule antagonists of the thyroid receptor (TR) signaling pathway (AID 743065); also: series mostly up to about 70 µM; nearly all actives have a fitted effect of over 55% in size
Method in brief: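 GH3.TRE-Luc rat pituitary cells (two TREs driving luciferase) were dosed with compound, then stimulated with 1 nM T3 (final) for 23.5 h at 37 C. ONE-Glo luminescence was the read-out, with CellTiter-Fluor fluorescence as the cytotoxicity counter-screen.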

[3] = test system: thyroid hormone receptor (rat, GH3 cells); test: qHTS assay to identify small molecule agonists of the thyroid receptor (TR) signaling pathway (AID 743066; calls by dose curve)
[4] = biological target: Estrogen receptor (Homo sapiens) (UniProt P03372); test: qHTS assay to identify small molecule antagonists of the estrogen receptor alpha (ER-alpha) signaling pathway (AID 743069; active = well fitted curve in the direction sought with a large enough effect in the signal ratio in the repeat runs, not every such curve was filed as active; the % refers to the signal ratio)
Method in brief: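 In this cell-based reporter format, GripTite HEK293 cells harbouring ER-alpha-UAS-bla were grown overnight with 2% charcoal-stripped FBS, dosed with DMSO-dissolved compounds, then challenged with 17beta-estradiol. After 18 hr at 37C, beta-lactamase activity was detected by FRET fluorescence.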

[5] = biological target: Estrogen receptor (Homo sapiens) (UniProt P03372); test: qHTS assay to identify small molecule agonists of the estrogen receptor alpha (ER-alpha) signaling pathway (AID 743075; calls by dose curve)
[6] = biological target: Estrogen receptor (Homo sapiens) (UniProt P03372); test: qHTS assay to identify small molecule agonists of the estrogen receptor alpha (ER-alpha) signaling pathway using the BG1 cell line (AID 743079); also: nearly all actives have a fitted effect of over 20% in size; also: potency is read from the fitted curve at half-maximal effect
[7] = qHTS assay to identify small molecule antagonists of the estrogen receptor alpha (ER-alpha) signaling pathway using the BG1 cell line (AID 743080; calls by dose curve;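 also: BG1 cells stimulated with 17beta-estradiol alongside compound; series mostly up to about 70 µM; nearly all actives have a fitted effect of over 25% in size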)
Method in brief: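 Endogenous full-length ER-alpha in BG1-Luc-4E2 cells drives a stably integrated 4×ERE luciferase gene; compounds were tested against 17beta-estradiol over 21.5 h, with luminescence and multiplexed viability fluorescence recorded.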

[8] = qHTS assay to identify small molecule antagonists of the estrogen receptor alpha (ER-alpha) signaling pathway using the BG1 cell line - cell viability counter screen (AID 743081);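 also: compound given together with 17beta-estradiol as the ER stimulus; series mostly up to about 70 µM; nearly all actives have a fitted effect of over 45% in size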
Aromatase (Homo sapiens) = Aromatase (Homo sapiens) (UniProt P11511); test: qHTS assay to identify aromatase inhibitors (AID 743083); also: series mostly up to about 70 µM; nearly all actives have a fitted effect of over 55% in size
[9] = qHTS assay to identify aromatase inhibitors - cell viability counter screen (AID 743084);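 also: cells stimulated with testosterone during compound exposure; nearly all actives have a fitted effect of over 55% in size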
[10] = biological target: Aryl hydrocarbon receptor (Homo sapiens) (UniProt P35869); test: qHTS assay to identify small molecule that activate the aryl hydrocarbon receptor (AhR) signaling pathway (AID 743085); also: nearly all actives have a fitted effect of over 15% in size; also: potency is read from the fitted curve at half-maximal effect;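 as to activation: HG2L7.5c1 human HepG2 liver cells with stably integrated DRE-driven firefly reporter; series mostly up to about 70 µM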
Method in brief: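 Luminescence read-out: ONE-Glo reagent, 30 min at room temperature, in HG2L7.5c1 HepG2 reporter cells treated 24 h at 37C. Viability was measured beforehand by CellTiter-Fluor fluorescence after 30 min at 37C.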

[11] = qHTS assay to identify small molecule that activate the aryl hydrocarbon receptor (AhR) signaling pathway - cell viability counter screen (AID 743086);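 also: HepG2 liver cells carrying the AhR DRE luciferase reporter; series mostly up to about 70 µM; nearly all actives have a fitted effect of over 45% in size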
Method in brief: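 HepG2-AhR-luc (HG2L7.5c1) cells, 4000/well, treated 24 h at 37 C with compound; viability measured as CellTiter-Fluor fluorescence after 30 min in the same wells as the luciferase read.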

[12] = biological target: Peroxisome proliferator-activated receptor gamma (Homo sapiens) (UniProt P37231); test: qHTS assay to identify small molecule agonists of the peroxisome proliferator-activated receptor gamma (PPARg) signaling pathway (AID 743094; active = well fitted activation curve with a large enough effect in the signal ratio in the repeat runs, not every such curve was filed as active; the % refers to the signal ratio)
Method in brief: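 Agonist activity was taken from a beta-lactamase reporter (FRET substrate, 1 h at room temperature) in HEK293H cells carrying a PPARg UAS-bla construct. Compounds in DMSO were incubated 17 h at 37C after a 5 h cell pre-incubation.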

[13] = biological target: Peroxisome proliferator-activated receptor gamma (Homo sapiens) (UniProt P37231); test: qHTS assay to identify small molecule antagonists of the peroxisome proliferator-activated receptor gamma (PPARg) signaling pathway (AID 743191; calls by dose curve; also: series mostly up to about 63 µM; nearly all actives have a fitted effect of over 30% in size)
Method in brief: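 GeneBLAzer PPARg UAS-bla HEK293H cells, 5 h post-plating, exposed to compounds 17 h at 37C. LiveBLAzer B/G FRET substrate added for 1 h at room temperature; beta-lactamase reporter read by fluorescence intensity.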

[14] = qHTS assay to identify small molecule antagonists of the peroxisome proliferator-activated receptor gamma (PPARg) signaling pathway - cell viability counter screen (AID 743194); also: nearly all actives have a fitted effect of over 55% in size
Method in brief: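 Cytotoxicity counter screen in PPARg-bla HEK293H cells, same wells as reporter assay. Compounds plus 50 nM rosiglitazone (final) for 17 h at 37 C, then viability read by CellTiter-Glo luminescence.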

[15] = qHTS assay for small molecule agonists of the antioxidant response element (ARE) signaling pathway - cell viability counter screen (AID 743203; calls by dose curve; also: nearly all actives have a fitted effect of over 55% in size)
Method in brief: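 Viability counter screen: CellTiter-Glo luminescence, read after 30 min at room temperature, in ARE-bla HepG2 wells. Compound exposure lasted 16 h at 37C/5% CO2, following a 5 h pre-incubation of the cells after plating.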

[16] = qHTS assay for small molecule activators of the heat shock response signaling pathway - cell viability counter screen (AID 743209); also: nearly all actives have a fitted effect of over 50% in size
Method in brief: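 Cytotoxicity counter screen run in the same wells as the heat-shock bla reporter assay: HeLa HSE-bla cells, 5 h compound exposure at 37 C, viability read by CellTiter-Glo luminescence.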

[17] = qHTS assay to identify small molecule antagonists of the estrogen receptor alpha (ER-alpha) signaling pathway - cell viability counter screen (AID 743074; calls by dose curve; also: nearly all actives have a fitted effect of over 45% in size)
[18] = qHTS assay for small molecule agonists of the antioxidant response element (ARE) signaling pathway (AID 743202; active = well fitted activation curve with a large enough effect in the signal ratio in the repeat runs, not every such curve was filed as active; the % refers to the signal ratio; also: potency is read from the fitted curve at half-maximal effect)
Method in brief: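 HepG2 ARE-bla cells; 16 h treatment at 37 C; FRET-based beta-lactamase fluorescence read after 2 h substrate incubation at room temperature.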

[19] = qHTS assay for small molecule activators of the heat shock response signaling pathway (AID 743210; active = well fitted activation curve with a large enough effect in the signal ratio in the repeat runs, with a control signal flat, not every such curve was filed as active; the % refers to the signal ratio;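 also: HeLa cells with beta-lactamase reporter driven by heat shock elements; series mostly up to about 63 µM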)
Method in brief: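 Following overnight attachment, HSE-bla HeLa cells received test compounds for 5 h at 37 C; beta-lactamase activity was then detected via FRET substrate fluorescence.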
% is scaled to controls: 0 for no effect and ±100 for the full control effect.

Peroxisome proliferator-activated receptor gamma (Homo sapiens), sequence (P37231 whole entry, looked up): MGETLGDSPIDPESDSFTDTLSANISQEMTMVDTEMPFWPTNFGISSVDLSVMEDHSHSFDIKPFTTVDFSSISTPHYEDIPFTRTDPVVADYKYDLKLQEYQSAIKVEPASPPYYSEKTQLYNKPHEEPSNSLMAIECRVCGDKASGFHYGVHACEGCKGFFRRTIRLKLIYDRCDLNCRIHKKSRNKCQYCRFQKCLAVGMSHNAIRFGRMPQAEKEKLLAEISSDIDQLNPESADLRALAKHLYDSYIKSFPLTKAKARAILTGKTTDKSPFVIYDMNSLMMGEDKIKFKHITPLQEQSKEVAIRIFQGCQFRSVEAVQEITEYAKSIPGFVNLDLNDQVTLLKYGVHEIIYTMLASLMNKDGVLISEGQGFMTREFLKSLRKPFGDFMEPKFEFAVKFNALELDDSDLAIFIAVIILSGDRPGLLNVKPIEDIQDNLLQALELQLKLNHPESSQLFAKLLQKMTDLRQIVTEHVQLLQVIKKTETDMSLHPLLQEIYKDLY
Aromatase (Homo sapiens), sequence (P11511 whole entry, looked up): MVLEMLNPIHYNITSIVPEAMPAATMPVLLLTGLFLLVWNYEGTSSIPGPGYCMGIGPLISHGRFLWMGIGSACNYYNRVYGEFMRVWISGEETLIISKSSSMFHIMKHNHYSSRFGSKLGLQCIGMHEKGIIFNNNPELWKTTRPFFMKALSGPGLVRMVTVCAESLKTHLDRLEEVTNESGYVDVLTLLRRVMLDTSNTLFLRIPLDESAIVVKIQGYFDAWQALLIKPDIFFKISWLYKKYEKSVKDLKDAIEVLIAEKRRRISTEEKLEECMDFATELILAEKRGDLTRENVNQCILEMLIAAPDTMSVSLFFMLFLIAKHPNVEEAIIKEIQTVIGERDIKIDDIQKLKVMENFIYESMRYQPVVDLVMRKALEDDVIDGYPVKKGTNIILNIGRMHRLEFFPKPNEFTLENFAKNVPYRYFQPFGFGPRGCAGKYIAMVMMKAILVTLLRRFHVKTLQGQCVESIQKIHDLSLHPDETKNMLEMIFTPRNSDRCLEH
Aryl hydrocarbon receptor (Homo sapiens), sequence (P35869 whole entry, looked up): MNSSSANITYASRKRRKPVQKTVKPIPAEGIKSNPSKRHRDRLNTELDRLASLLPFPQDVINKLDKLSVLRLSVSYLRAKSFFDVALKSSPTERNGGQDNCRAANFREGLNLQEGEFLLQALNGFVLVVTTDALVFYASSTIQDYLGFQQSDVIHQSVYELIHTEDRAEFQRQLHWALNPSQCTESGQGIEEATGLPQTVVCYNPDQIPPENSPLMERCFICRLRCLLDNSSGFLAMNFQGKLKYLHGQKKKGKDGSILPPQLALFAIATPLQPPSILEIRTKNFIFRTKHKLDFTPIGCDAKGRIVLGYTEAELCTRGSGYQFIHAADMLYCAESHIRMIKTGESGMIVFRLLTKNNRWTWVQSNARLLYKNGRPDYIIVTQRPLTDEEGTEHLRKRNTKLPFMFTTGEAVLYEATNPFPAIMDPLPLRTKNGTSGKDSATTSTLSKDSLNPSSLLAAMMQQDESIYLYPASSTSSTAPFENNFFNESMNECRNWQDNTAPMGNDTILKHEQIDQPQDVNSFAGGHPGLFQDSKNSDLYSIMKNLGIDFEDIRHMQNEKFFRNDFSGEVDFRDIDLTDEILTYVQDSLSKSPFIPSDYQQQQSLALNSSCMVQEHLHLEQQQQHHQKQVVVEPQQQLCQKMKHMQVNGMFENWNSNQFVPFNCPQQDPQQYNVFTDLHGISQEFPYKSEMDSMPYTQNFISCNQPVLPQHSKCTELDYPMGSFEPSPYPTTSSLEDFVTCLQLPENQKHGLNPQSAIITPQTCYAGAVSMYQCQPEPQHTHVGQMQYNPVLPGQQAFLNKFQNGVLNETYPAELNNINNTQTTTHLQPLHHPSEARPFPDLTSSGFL
Estrogen receptor (Homo sapiens), sequence (P03372 whole entry, looked up): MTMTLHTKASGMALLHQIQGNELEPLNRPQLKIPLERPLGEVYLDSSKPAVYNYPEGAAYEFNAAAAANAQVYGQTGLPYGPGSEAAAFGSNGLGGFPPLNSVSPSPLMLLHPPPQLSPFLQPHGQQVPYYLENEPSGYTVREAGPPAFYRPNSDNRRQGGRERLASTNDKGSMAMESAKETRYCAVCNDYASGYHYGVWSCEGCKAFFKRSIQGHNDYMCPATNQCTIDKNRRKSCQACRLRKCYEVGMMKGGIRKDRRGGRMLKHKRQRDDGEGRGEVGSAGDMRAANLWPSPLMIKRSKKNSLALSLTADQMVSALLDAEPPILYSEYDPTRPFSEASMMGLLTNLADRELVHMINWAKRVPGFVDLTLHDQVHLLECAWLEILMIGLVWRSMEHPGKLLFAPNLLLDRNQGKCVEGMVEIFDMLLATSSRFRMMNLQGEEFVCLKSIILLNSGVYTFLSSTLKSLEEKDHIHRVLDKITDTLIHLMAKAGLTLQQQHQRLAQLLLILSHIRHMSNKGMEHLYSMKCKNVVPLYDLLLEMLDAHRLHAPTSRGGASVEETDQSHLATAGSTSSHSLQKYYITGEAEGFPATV

C=CCCCCCCCCCCC
inactive: activity change, negative = cytotoxic [1] -6.91% [at 8.44 µM] | activity, negative = inhibition [2] 8.56% [at 8.44 µM] | activation [3] -1.31% [at 8.08 µM] | activity, negative = inhibition [4] -5.51% [at 6.71 µM] | activation [5] -3.33% [at 6.71 µM] | activation [6] -5.04% [at 8.47 µM] | activity change, negative = inhibition [7] -1.81% [at 8.47 µM] | activity change, negative = cytotoxicity [8] 2.93% [at 8.47 µM] | activity, negative = inhibition (Aromatase (Homo sapiens)) 6.54% [at 8.47 µM] | activity change, negative = cytotoxicity [9] 2.95% [at 8.47 µM] | activation [10] -0.125% [at 8.47 µM] | viability change, negative = cytotoxic [11] 0.7% [at 8.47 µM] | activation [12] -4.62% [at 7.08 µM] | ratio activity, negative = inhibition [13] 16.1% [at 5.95 µM] | activity change, negative = cytotoxicity [14] 13.8% [at 5.95 µM] | viability change, negative = cytotoxic [15] 9.33% [at 8.36 µM] | activity change, negative = cytotoxicity [16] -3.82% [at 5.95 µM]

C[Si]1(C)N[Si](C)(C)N[Si](C)(C)N1
inactive: Potency [1] | Potency [2] | Potency [3] | Potency [4] | Potency [17] | Potency [5] | Potency [6] | outcome [7] | outcome [8] | outcome (Aromatase (Homo sapiens)) | Potency [9] | Potency [11] | outcome [12] | outcome [14] | Potency [18] | outcome [15] | outcome [16] | outcome [19]

CCOC(=O)CCCCCCCCC(=O)OCC
inactive: Potency [1] | Potency [2] | Potency [3] | Potency [4] | Potency [17] | Potency [5] | outcome [7] | outcome [8] | outcome (Aromatase (Homo sapiens)) | Potency [9] | Potency [10] | Potency [11] | outcome [12] | Potency [13] | outcome [14] | Potency [18] | outcome [16] | outcome [19]

C=CCOCC(CO)(COCC=C)COCC=C
inactive: Potency [1] | Potency [2] | Potency [3] | Potency [4] | Potency [5] | Potency [6] | outcome [7] | outcome [8] | outcome (Aromatase (Homo sapiens)) | Potency [9] | Potency [11] | Potency [18] | outcome [15] | outcome [16]

CC(C)CCC(=O)CCC(C)C
inactive: Potency [1] | Potency [2] | Potency [3] | Potency [4] | Potency [5] | Potency [6] | outcome [7] | outcome [8] | outcome (Aromatase (Homo sapiens)) | Potency [9] | outcome [12] | Potency [13] | outcome [14] | outcome [15] | outcome [16] | outcome [19]

CNC(=O)C(c1ccccc1)c1ccccc1
inactive: Potency [1] | Potency [2] | Potency [3] | Potency [4] | Potency [17] | Potency [5] | Potency [6] | outcome [7] | outcome [8] | outcome (Aromatase (Homo sapiens)) | Potency [10] | Potency [11] | outcome [14] | Potency [18] | outcome [15] | outcome [16]

Cc1ccccc1C(=O)N1CC/C(=N\OS(=O)(=O)O)c2ccc(Cl)cc21
inactive: Potency [1] | Potency [2] | Potency [3] | Potency [4] | Potency [5] | Potency [6] | outcome [7] | outcome [8] | outcome (Aromatase (Homo sapiens)) | Potency [9] | Potency [10] | Potency [11] | outcome [12] | Potency [13] | outcome [14] | Potency [18] | outcome [15] | outcome [16]

O=[Si]=O
inactive: Potency [1] | Potency [2] | Potency [3] | Potency [4] | Potency [17] | Potency [5] | Potency [6] | outcome [7] | outcome [8] | outcome (Aromatase (Homo sapiens)) | Potency [9] | outcome [12] | Potency [13] | outcome [14] | Potency [18] | outcome [16] | outcome [19]

Cc1cc(O)c2c(c1)C(=O)c1cccc(O)c1C2=O
active: Potency [10] 26.7 µM | Potency [18] 10.6 µM
inactive: Potency [1] | Potency [2] | Potency [3] | Potency [4] | Potency [17] | Potency [5] | Potency [6] | outcome [7] | outcome (Aromatase (Homo sapiens)) | Potency [9] | outcome [12] | outcome [14] | outcome [15] | outcome [16] | outcome [19]

NS(=O)(=O)c1cc2c(cc1Cl)NC(CC1CCCC1)NS2(=O)=O (stereo unspecified)
inactive: Potency [1] | Potency [2] | Potency [3] | Potency [17] | outcome [8] | outcome (Aromatase (Homo sapiens)) | Potency [9] | Potency [10] | Potency [11] | outcome [12] | Potency [13] | outcome [14] | Potency [18]

CC(=O)c1ccc(OCC(=O)N2CCCCC2)cc1
inactive: Potency [1] | Potency [2] | Potency [3] | Potency [4] | Potency [17] | Potency [5] | outcome (Aromatase (Homo sapiens)) | Potency [9] | Potency [11] | outcome [12] | Potency [13] | outcome [14] | Potency [18] | outcome [16] | outcome [19]
active: Potency [6] 18.8 µM

O=C(O)c1ccccc1C(=O)OCc1ccccc1
inactive: Potency [1] | Potency [2] | Potency [3] | Potency [4] | Potency [5] | Potency [6] | outcome [8] | outcome (Aromatase (Homo sapiens)) | Potency [9] | Potency [10] | outcome [12] | Potency [13] | outcome [14] | Potency [18] | outcome [15] | outcome [16] | outcome [19]

OCCCCCCCl
inactive: Potency [1] | Potency [2] | Potency [3] | Potency [4] | Potency [17] | Potency [5] | outcome [7] | outcome [8] | outcome (Aromatase (Homo sapiens)) | Potency [9] | Potency [10] | Potency [11] | outcome [12] | outcome [14] | Potency [18] | outcome [16] | outcome [19]

C[N+](C)(C)CC(O)CCl (stereo unspecified)
inactive: Potency [1] | Potency [2] | Potency [3] | Potency [4] | Potency [17] | Potency [5] | Potency [6] | outcome [8] | outcome (Aromatase (Homo sapiens)) | Potency [9] | Potency [10] | outcome [12] | Potency [13] | outcome [14] | Potency [18] | outcome [15] | outcome [16] | outcome [19]

CC(=O)N(CC(O)CO)c1c(I)c(C(=O)NCC(O)CO)c(I)c(C(=O)NCC(O)CO)c1I (stereo unspecified)
inactive: Potency [1] | Potency [2] | Potency [3] | Potency [4] | Potency [17] | Potency [5] | Potency [6] | outcome [7] | outcome [8] | outcome (Aromatase (Homo sapiens)) | Potency [10] | Potency [11] | outcome [12] | Potency [13] | outcome [14] | Potency [18] | outcome [15] | outcome [16] | outcome [19]
